Screening data (PubChem BioAssay)
Hits are enriched below; roughly 2.4% of the tested compounds scored in any of these assays.
TMEM16A act – TMEM16A chloride channel activators or potentiators, primary screen, cell-based, HTS | AID 623877, 2012 | HEK293 TMEM16A/YFP-H148Q/I152L, iodide quench fluorescence; stronger effect = lower value | B-score at 10 µM | Anoctamin-1 (Mus musculus), Q8BHY3 | 0.3% of 340,000 active;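 active means fluorescence-ratio B-score plate-corrected deviation score at least 3 library SD below zero, with starting fluorescence score within 5 deviations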;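 further: channel opened by trigger with iodide after compound preincubation; score built on the fluorescence ratio of max minus min over baseline; more negative score means more quench and so TMEM16A activation or potentiation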
CRFR2-BP antag – antagonists of CRF-BP/CRF-R2 complex, primary screen, cell-based, HEK293, calcium dye fluorescence, uHTS. inhibition, % at 11.8 µM. CRF-induced calcium fluorescence. AID 588475, 2011. 0.59% of 350,000 active;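 active means inhibition of the ligand-induced calcium signal above about 50% at the single tested concentration, limit read from the data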
RTF Ca sens act – cardiac RTF calcium sensitivity activators, primary screen, biochemical, IANBD-TnC fluorescence, EC20 calcium | AID 493008, 2010 | Troponin I, cardiac muscle (Homo sapiens) + Troponin T, cardiac muscle (Homo sapiens) + … | 0.24% of 340,000 active | IANBD-labeled TnC RTF fluorescence at EC20 calcium; 0% EC20 calcium, 100% full calcium | activation, % at 7.2 µM;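 active means activation above the mean over all tested compounds plus 3 SD, cut at about 30% in these data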;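 further: rise in fluorescence read as greater calcium sensitivity of cardiac thin filaments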
ANO1 block – TMEM16A chloride channel inhibitors, primary screen, cell-based, HTS. HEK293 TMEM16A/YFP iodide influx fluorescence, ionomycin. normalized B-score (activity score, 25-100; higher = stronger inhibition) at 10 µM. 1.2% of 310,000 active. AID 588511, 2011;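 active means ratio plate-corrected score three or more library SD toward inhibition, starting fluorescence score within five deviations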;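 further: score derived from kinetic fluorescence span divided by baseline fluorescence per well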
Cardiac RTF inh – cardiac RTF calcium sensitivity inhibitors, primary screen, biochemical, IANBD-TnC fluorescence, EC70 calcium; Troponin I, cardiac muscle (Homo sapiens) + Troponin T, cardiac muscle (Homo sapiens) + …; IANBD-labeled cardiac RTF, Ca2+ fluorescence; inhibition, % at 7.15 µM; 0.12% of 340,000 active;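 active means inhibition above the mean inhibition of all tested compounds plus 3 SD, cut at about 17% in these data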;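 further: assay run at fixed EC70 calcium of 1.6 mM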
CRFR2-BP ag – agonists of CRF-BP/CRF-R2 complex, primary screen, cell-based, HEK293, calcium dye fluorescence, uHTS; CRF-binding protein / CRF receptor 2 complex (human); calcium dye fluorescence (FLIPR); percent of saturating CRF peptide response; activation, % at 13.2 µM; 0.46% of 350,000 active;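 active means activation of at least 50%, plus an integration ratio under a set limit after plate pattern correction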;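 further: plate controls were neutral control wells without compound for no effect and CRF at EC100 for full effect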
TMEM16A reconf – TMEM16A chloride channel inhibitors, confirmation, cell-based, re-confirmation. shares compounds with ANO1 block. HEK293 TMEM16A/YFP-H148Q, iodide quench fluorescence; ionomycin added to raise cell calcium. inhibition, % at 10 µM. 39% of 2,300 active. AID 652189, 2013;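 active means mean duplicate percent inhibition, scaled so buffer wells are 0 and the reference blocker 100, over three buffer SD above buffer mean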
HEK293 Ca mobil – calcium mobilization in TMEM16A/YFP HEK293 cells, confirmation, counter-screen for TMEM16A inhibitor project; shares compounds with ANO1 block; Fluo4 calcium mobilization; calcium response (% of ionomycin), % at 10 µM; 2% of 2,300 active; AID 652231, 2013;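 active means duplicate-averaged calcium signal over 20% of the ionomycin maximum, relative to buffer baseline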;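 further: each well's signal is peak minus trough fluorescence divided by its pre-addition baseline; 0% = buffer wells and 100% = ionomycin wells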
YFP-HEK293 quench – iodide YFP quench changes in parental YFP-HEK293, counter-screen for TMEM16A inhibitor project, cell-based | shares compounds with ANO1 block | ionomycin | YFP ratio F(max-min)/F0 at 10 µM | 2,300 tested, under 10 active;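 active means yellow fluorescent protein signal ratio exceeding the buffer control mean by over 5 SD of those controls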;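 further: ratio is mean of duplicate wells from kinetic YFP trace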
ClC-1 inh – ClC-1 chloride channel inhibition, selectivity assay for TMEM16A inhibitor project, cell-based, voltage-dependent ClC-1 | 2,300 tested, under 10 active | CHO ClC-1-YFP, iodide influx fluorescence quench; iodide control reads 0, buffer control 100 | AID 652236, 2013 | shares compounds with ANO1 block | ratio percent, % at 10 µM;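 active means duplicate-mean ratio percent above the mean of iodide-only control wells, which defines zero, plus 5 of their SD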;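 further: higher percent means stronger block of ClC-1 iodide influx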
* = called active by the depositor; i = inactive; nt = no result given.

SMILES | TMEM16A act | CRFR2-BP antag | RTF Ca sens act | ANO1 block | Cardiac RTF inh | CRFR2-BP ag | TMEM16A reconf | HEK293 Ca mobil | YFP-HEK293 quench | ClC-1 inh
Cc1ccc(Cn2ncc3c(N4CCN(Cc5ccc(Cl)cc5)CC4)ncnc32)cc1 | i | -2 | -2 | 25* | 5 | 4 | 18%* | i | -1.1 | -8
Cc1cccc(OCCCSc2nc3ccc(C)cc3[nH]2)c1 | i | 19 | -4 | 100* | 0 | -1 | 33%* | i | -1 | -14
CC(C)(C)c1csc(NC(=O)c2ccccc2O)n1 | i | 23 | 6 | 25* | -8 | 21 | 23%* | i | -0.95 | -2
Cc1ccc(N(C)S(=O)(=O)c2cc(-c3cnc(C4CC4)o3)ccc2C)cc1 | i | 5 | -3 | 100* | -1 | 3 | 20%* | i | -1.4 | -9
CSc1nc2ccc(NS(=O)(=O)c3ccc4c(c3)OCCO4)cc2s1 | i | 16 | -1 | 100* | 4 | -5 | 18%* | i | -0.93 | -16
CC1=NOC(=O)/C1=C/c1ccc(-c2ccc(Cl)cc2)o1 | i | nt | 1 | i | -4 | nt | nt | nt | nt | nt
CCN(CC)CC(=O)Nc1nc(-c2ccc(Cl)cc2)cs1 | i | -6 | -1 | 100* | 2 | -1 | i | i | -1 | -12
CC(=O)Nc1ccc(S(=O)(=O)N2CCN(C(=O)c3ncoc3-c3cccc(F)c3)CC2)cc1 | i | -3 | -4 | 100* | 8 | 3 | i | i | -1 | -7
CCn1c(C)cc(C(=O)COC(=O)CNC(=O)c2ccco2)c1C | nt | -27 | nt | nt | nt | 11 | nt | nt | nt | nt
CCOc1ncccc1C(=O)OC(C)C(=O)NC(=O)NC1CCCCC1 (configuration not stated) | i | 0 | 0 | i | -8 | 2 | nt | nt | nt | nt
Fc1ccc(NC(=S)Nc2ccc(Cl)cc2Cl)cc1 | nt | 0 | nt | 100* | nt | -2 | 20%* | i | -1.1 | -10
CCNC(=S)NNC(=O)c1cc(-c2cccc(OCC)c2)nc2ccccc12 | i | 15 | 0 | 25* | 3 | 1 | i | i | -1.1 | -5
O=C(O)c1ccc(-n2cccc2/C=C2/NC(=O)N(c3cccc(Cl)c3)C2=O)cc1 | i | -7 | -5 | nt | -1 | -2 | nt | nt | nt | nt
CC(C)(C)n1nc(-c2ccc(Cl)cc2)c2c(N)ncnc21 | i | 28 | 3 | i | -8 | -1 | nt | nt | nt | nt
C=CCn1c(SCc2csc(-c3ccc(Cl)cc3)n2)nnc1-c1ccccc1OC | i | 27 | -1 | i | 0 | 2 | nt | nt | nt | nt
CSc1nc2nc(C)c(CCC(=O)OCC(=O)Nc3ccc(F)cc3)c(C)n2n1 | i | 19 | -3 | nt | -8 | -1 | nt | nt | nt | nt
Cc1noc(C)c1C(=O)Nc1cc(Cl)ccc1N1CCOCC1 | i | -7 | 2 | nt | -3 | 1 | nt | nt | nt | nt
Cc1nc2ccccc2n1CCC(=O)O | i | 31 | -4 | i | -1 | 0 | nt | nt | nt | nt
CSc1ccc(C(=O)C2CCCN(C(=O)CCc3c(C)nn(C)c3C)C2)cc1 (configuration not stated) | i | -11 | -3 | 25* | 1 | 1 | i | i | -0.89 | -11
CNC(=O)C(C)NS(=O)(=O)c1ccc(F)cc1 (configuration not stated) | i | -22 | 3 | i | -8 | -3 | nt | nt | nt | nt
Oc1ccc(NCc2cccc(OCc3ccccc3)c2)cc1 | i | 5 | 0 | 25* | 2 | -1 | i | 26%* | -1 | -1
O=c1[nH]c(CSc2ccccn2)nc2c1oc1ccccc12 | i | -7 | 1 | i | -7 | 0 | nt | nt | nt | nt
O=C(Nc1ccsc1C(=O)O)c1cccc(Oc2ccccc2)c1 | i | 6 | 4 | 100* | 0 | -1 | 52%* | i | -1 | -8
CCCCCCC1NC(C(=O)O)CS1 (configuration not stated) | i | 5 | -5 | i | 3 | -1 | nt | nt | nt | nt
O=C(NCCCN1CCOCC1)C(=O)NCCc1ccccc1 | i | 15 | 0 | i | -7 | 0 | nt | nt | nt | nt
SMILES | TMEM16A act | CRFR2-BP antag | RTF Ca sens act | ANO1 block | Cardiac RTF inh | CRFR2-BP ag | TMEM16A reconf | HEK293 Ca mobil | YFP-HEK293 quench | ClC-1 inh
CCN1C(=O)/C(=C/C2=Cc3ccccc3OC2C)SC1=S (configuration not stated) | i | -41 | nt | i | nt | 23 | nt | nt | nt | nt
Cc1cc(C(=O)N/N=C/C=C/c2cccc([N+](=O)[O-])c2)n[nH]1 | i | 1 | 3 | i | -5 | -4 | nt | nt | nt | nt
CCN1CCN(c2nc3ccccc3nc2C(C#N)S(=O)(=O)c2ccc(C)cc2)CC1 (configuration not stated) | i | 12 | -3 | i | -3 | 2 | nt | nt | nt | nt
COc1ccc(N(Cc2nnc3n2CCCCC3)C(=O)Nc2ccccc2)cc1 | i | -2 | 2 | i | 2 | -1 | nt | nt | nt | nt
COc1ccccc1Cn1c(=O)oc2ccc(C)cc21 | i | -17 | 0 | i | -9 | -2 | nt | nt | nt | nt
O=C(Nc1cccnc1)c1ccc(CN2CCc3ccccc3C2)cc1 | i | 9 | -2 | 25* | -1 | 1 | 22%* | i | -0.94 | -4
